Screening results as filed in PubChem.
Sa RN4220 lethal – kills Staphylococcus aureus RN4220 | S. aureus RN4220 growth, OD600, 16 h | inhibition, % (no concentration beside the values) | actives 0.33% (n = 330,000) | AID 1259311; in the data active means inhibition above about 85%;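 further: plate controls were untreated cells for no effect and reference antibiotic for full effect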
PfHsp40 yeast – rescue of PfHsp40-mediated yeast toxicity; actives 0.68% (n = 340,000); S. cerevisiae expressing PfHsp40, growth rescue, ATP luminescence; growth rescue, % at 12.5 µM; in the data active means growth rescue above about 28%, passing the limit was not always enough; inconclusive means no clear call, values can overlap the other calls;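 further: yeast W303a lacking pdr1 and pdr3 grown in galactose medium; growth measured after three days at 30 °C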
BJeLR viability – kills HRASV12-expressing BJeLR cells; AID 1554; BJeLR (HRASV12) viability, CellTiter-Glo ATP luminescence, 48 h; actives 0.17% (n = 300,000); inhibition, % (no concentration beside the values); in the data active means inhibition above about 50%; inconclusive means no clear call, values can overlap the other calls
ugtP null kill – compounds lethal to S. aureus RN4220 ugtP deletion mutant; AID 1259309; OD600 growth, 16 h; actives 0.54% (n = 330,000); growth inhibition, % (concentration not given with the values); in the data active means growth inhibition above about 68%;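 further: plate controls were untreated wells for no effect and antibiotic for full effect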
CCHFV vOTU inh – CCHFV vOTU protease inhibition | Pep-AMC fluorescence | inhibition, % at 11.5 µM | actives 0.55% (n = 370,000); in the data active means inhibition above about 30%; further: 0% = vehicle wells with enzyme and 100% = no enzyme wells
Starred values were filed as active, the others as inactive; ? = inconclusive; / = no result shown. Hits are enriched below; roughly 1.6% of the tested compounds scored in any of these assays.

SMILES	Sa RN4220 lethal	PfHsp40 yeast	BJeLR viability	ugtP null kill	CCHFV vOTU inh
CCCCNc1c(-c2ccc(SC(C)CC)cc2)nc2ccccn12 (stereo not drawn)	/	209*	11	/	-24
O=c1oc(-c2ccccc2)cc(Cl)c1Cl	11	556*	23	17	0
O=C(/C=C(\O)c1ccccc1)C(=O)NNC(=O)c1ccccc1	/	0	-1	/	-17
O=C(Cc1ccc([N+](=O)[O-])cc1)NN=Cc1ccco1	2	/	/	-2	/
CN(C)c1ccc(NC(=O)C2C3C=CC(C3)C2C(=O)O)cc1 (stereo not drawn)	1	-2	-2	-7	78*
O=C(COC(=O)C=Cc1cccs1)Nc1cccc(S(=O)(=O)N2CCCC2)c1	-2	/	/	-4	/
Cc1ccc(S(=O)(=O)N2C(c3cccc(Cl)c3)CC=C(C(=O)O)C2c2ccccc2F)cc1 (stereo not drawn)	28	/	/	31	/
Cc1ccc(CN=C2Nc3ccccc3CS2)cc1	41	-1	-1	82*	-3
CC(C)CC(NC(=O)c1nc[nH]c1C(=O)NC(CC(C)C)C(=O)OCc1ccccc1)C(=O)OCc1ccccc1 (stereo not drawn)	7	/	/	2	/
CC1=CC(=O)C(C(C)C)=C/C1=N/OS(=O)(=O)c1ccccc1	/	346*	116*	/	-5
CC(C)(C)CC(=O)Nc1nnc(C(F)(F)F)s1	9	-1	10	9	13
C=CCCC(=O)N1C[C@H]2CON(C)[C@H]2C[C@H]1c1ccccc1Br	/	0	/	/	-6
COc1ccccc1NS(=O)(=O)c1cc(NC(=NS(=O)(=O)c2ccccc2)c2ccc(F)cc2)ccc1Cl	12	/	/	-31	/
O=C(N/N=C/C(Cl)=C/c1ccc([N+](=O)[O-])cc1)C(=O)Nc1ccc(C(=O)O)cc1	/	85*	-1	/	-2
COc1cccc(/C=C2/SC(=S)N(CC(=O)NNC(=O)c3ccccc3O)C2=O)c1	40	155*	2	47	2
OC(c1cc(-c2ccc(Cl)cc2)nc2ccccc12)C1CCCCN1 (stereo not drawn)	/	-2	126*	/	6
CCOc1ccc(N2C(=O)CSC2=NNC(=O)COc2ccc3ccccc3c2)cc1	3	/	/	11	/
CCOC(=O)CSc1nc2cccnc2n1-c1ccc(F)cc1	0	0	1	12	5
CCOC(=O)C1C(=NO)CC(C)(O)C(C(=O)OCC)C1c1ccc(OC)c(OC)c1 (stereo not drawn)	6	/	/	1	/
O=C(NN=Cc1ccc(O)cc1O)C1CC1	4	/	/	10	/
COC(=O)[C@]1(CC(C)C)NC(c2ccc(-c3ccc4c(c3)OCO4)cc2)C2C(=O)N(C)C(=O)C21 (stereo partly drawn)	20	/	/	38	/
Nc1c(Cl)cc(Cl)cc1C(=O)OCC(=O)NC1CC1	1	124*	5	0	-106
CCCC(=O)N1CC(=O)Nc2ccc(Br)cc2C1c1ccc(F)cc1 (stereo not drawn)	1	2	-11	5	-11
CC1CC(C)CN(S(=O)(=O)c2ccc(C(=O)NCCCn3ccnc3)cc2)C1 (stereo not drawn)	-1	1	109*	-6	/
CC(C)(C)c1ccc(CNc2cc(N3CCOCC3)ccc2[N+](=O)[O-])cc1	-4	2	-2	92*	17
SMILES	Sa RN4220 lethal	PfHsp40 yeast	BJeLR viability	ugtP null kill	CCHFV vOTU inh
O=C(CNC(=O)c1ccco1)OCC(=O)c1cccc2ccccc12	19	5	-17	19	-5
COc1ccc(C=NNC(=O)c2snnc2C)c(OC)c1OC	6	/	/	5	/
CCOC(=O)[C@]12CCCC=C1N(Cc1ccc(Cl)cc1Cl)C(=O)[C@H](CC(=O)NCCCCc1ccccc1)C2	/	/	/	/	20
Cc1nc2cc(-c3ccccc3)sc2c(=O)n1N	6	-1	79*	1	-8
Oc1c(Cl)cc(Cl)cc1/C=C/c1ccc2cccc(O)c2n1	91*	10	4	86	8
O=S(=O)(c1cccc(Br)c1)N1CCN(c2ncnc3scc(-c4ccccc4)c23)CC1	98*	0	/	99*	5
COc1ccc(C(=O)N/N=C(\C)c2ccccn2)cc1OC	/	-2	74*	/	6
CCc1c(C)c(C#N)c2[nH]c3ccccc3n2c1=S	93*	0	27	92*	-9
O=C(CN1CCN(c2ccc(O)cc2)CC1)Nc1cc(S(=O)(=O)N2CCCCC2)ccc1Cl	0	0	-6	-1	9
CN(C)c1ccc(C=C(C(=O)c2ccc(Cl)cc2Cl)n2cncn2)cc1	8	/	/	-5	/
Cc1cc([N+](=O)[O-])nn1Cc1ccc(C(=O)NN=Cc2ccccc2)cc1	1	/	/	0	/
COc1ccc(NC(=O)N(C)CC2Oc3c(NC(=O)Nc4ccc(C(F)(F)F)cc4)cccc3C(=O)N(C(C)CO)CC2C)cc1 (stereo not drawn)	-6	/	/	-3	/
CC(CC(=O)Nc1ccc2c(c1)OCCO2)=NNC(=O)c1ccccn1	4	/	/	4	/
O=C(O)c1ccc(N=NC(=NNc2ccc(C(=O)O)cc2)c2ccccc2)cc1	1	/	/	-1	/
COc1ccc(N(C(=O)c2ccccc2C)S(=O)(=O)c2cccs2)cc1	3	0	34	84*	14
COc1ccccc1NC(=S)NN=C(C)c1ccccn1	/	180*	/	/	-1
O=C(O/N=C(\c1ccccc1)c1ccncc1)c1ccccc1Cl	/	116*	3	/	-9
CC(=O)Nc1c(Br)cc2c(c1Br)C(=O)c1ccccc1-2	/	-2	/	/	7
O=[N+]([O-])c1ccc(N=Nc2ccc(O)cc2O)cc1	99*	-1	28	98*	-3
COC(=O)C1=C(c2ccc3ccccc3c2)CC2CCC1N2C(=O)NCCO (stereo not drawn)	6	/	/	-4	/
O=C(Nc1nnc(C2CC2)s1)c1cc([N+](=O)[O-])ccc1N1CCCCC1	89*	3	21	77	5
CN(C)C1C(=O)C(C(N)=O)=C(O)[C@@]2(O)C(=O)C3=C(O)c4c(O)ccc(Cl)c4C(O)C3CC12 (stereo partly drawn)	100*	/	/	99*	/
CC(=NNC(=S)Nc1ccc(C)cc1)c1ccccn1	/	0	/	/	3
O=C(NN=Cc1ccc[nH]1)c1sc2ccccc2c1Cl	24	/	/	-12	/
COc1cccc2c1C(=O)c1c(O)c3c(c(O)c1C2=O)C[C@@](O)(C(C)=O)C[C@@H]3O[C@H]1C[C@H](N)[C@H](O)[C@H](C)O1	/	51*	/	/	8
SMILES	Sa RN4220 lethal	PfHsp40 yeast	BJeLR viability	ugtP null kill	CCHFV vOTU inh
COc1cccc(/C=C2\SC(=S)N(CCCC(=O)Nc3cc(C)on3)C2=O)c1	5	0	100*	-7	3
Cn1ncc2c(O/N=C(\N)c3ccc(C(C)(C)C)cc3)ncnc21	/	73*	99*	/	/
CN(C)C=C(C#N)C(=O)NN=Cc1ccc(F)cc1	-1	/	/	-7	/
Cc1ccc(-c2csc(NCCn3c(-c4ccncc4)nc4cc(C(F)(F)F)ccc43)n2)cc1	94*	0	/	64	6
O=C(NN=C/C=C/c1ccccc1)c1cc(C2CC2)[nH]n1	4	/	/	9	/
CC(=O)Oc1c(I)cc(I)cc1C(=O)Nc1ccc(Cl)cc1	/	217*	9	/	4
CN(C)c1nc(-c2ccccn2)nnc1-c1ccccc1	13	393*	82*	3	9
